Where “and” joins values, the source holds several entries; their conditions need not be identical. Identical values can stand only once. Records with an inconclusive call do not appear. Calls of active or inactive are those of the source. Unless noted, the call rests on the fitted dose curve; in most records, active means well fitted curve in the direction sought with a large enough effect; inconclusive means small, poorly fitted or top-dose-only effect, or another doubt; inactive means no such curve, though single readings can be large; an effect the other way counts as inactive or inconclusive.
Key:
[1] = molecular target: Cytochrome P450 1A2 (Homo sapiens) (UniProt P05177); assay: p450-cyp1a2 (AID 410; calls by dose curve; further: potency means the concentration at half of the fitted maximal effect)
Procedure, shortened: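 Human CYP1A2 (20nM) demethylated Luciferin-ME at its Km (100uM) in 100mM KPO4. After 10 min compound preincubation, NADPH regeneration ran the reaction 60 min at room temperature. Luciferin was read by luminescence, normalized to 57 uM furafylline.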

[2] = molecular target: Glucocorticoid receptor (Homo sapiens) (UniProt P04150); assay: GR-GFP Redistribution (AID 450;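 active means compounds whose dose series gives a full or clear partial fitted curve of increased nuclear translocation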; further: potency means the concentration at half of the fitted maximal effect); conditions: U2OS GR-GFP nuclear translocation, laser cytometry, 2 h
[3] = molecular target: Glucocorticoid receptor (Homo sapiens) (UniProt P04150); assay: GR-EFC Redistribution (AID 451; calls by dose curve; further: potency means the concentration at half of the fitted maximal effect); conditions: CHO-K1 GR-EFC translocation, beta-gal luminescence, 2 h
Procedure, shortened: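 CHO-K1 cells expressing nuclear EA and GR-ED fragments of b-gal; compounds titrated up to 46 uM final, 2 h at 37 C. GR nuclear translocation read as complemented b-gal luminescence after 1 h RT detection.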

[4] = molecular target: Mitogen-activated protein kinase 10 (Mus musculus) (UniProt Q61831); assay: JNK3 AlphaScreen Assay (AID 530; active means well fitted curve in either direction with a large enough effect, not every such curve was filed as active;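 further: kinase came from lysate of stimulated human HepG2 cells; signal reports phosphorylation of biotinylated GST-cJun 1-79 at Ser73 with 10 µM ATP; on the % scale 0 is the no-effect control and ±100 the full control effect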)
Procedure, shortened: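 qHTS format: compounds tested as titrations against IL-1beta/TNF-alpha-activated HepG2 lysate JNK3 with biotin-GST-cJun substrate and 10 uM ATP at room temperature. Loss of anti-phospho-cJun AlphaScreen signal indicates inhibition.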

[5] = molecular target: 3',5'-cyclic-AMP phosphodiesterase 4B (Homo sapiens) (UniProt Q07343); assay: qHTS Assay for Inhibitors of PDE-IV (AID 607; active means well fitted activation curve with a large enough effect in the main read-out, with a control signal flat, not every such curve was filed as active; further: % of control where 0% means no effect)
Procedure, shortened: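 HEK293 ACTOne cells with CNG channel (1000/well), endogenous PDE4; membrane potential dye, compounds up to 22.9 uM final. Fluorescence Ex 535/Em 590; RO 20-1724 (100 uM final) as reference.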

[6] = molecular target: Cytochrome P450 2C9 (Homo sapiens) (UniProt P11712); assay: qHTS Assay for Inhibitors and Substrates of Cytochrome P450 2C9 (AID 883); further: nearly all actives have a fitted effect of over 60% in size; further: potency means the concentration at half of the fitted maximal effect
Procedure, shortened: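 10nM CYP2C9 + 100uM Luciferin-H (=KM), 25mM KPO4; cpd 10 min 37C; NADPH regen, 60 min 37C; stop/detect with P450 Glo-Buffer 20 min; luminescence. Norm. to 57uM sulphaphenazole as full inhibition.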

[7] = molecular target: Cytochrome P450 2D6 (Homo sapiens) (UniProt P10635); assay: qHTS Assay for Inhibitors and Substrates of Cytochrome P450 2D6 (AID 891); further: nearly all actives have a fitted effect of over 60% in size; further: potency means the concentration at half of the fitted maximal effect
Procedure, shortened: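 Human CYP2D6 (5 nM) with 30 uM Luciferin-ME EGE (at Km) in 100 mM KPO4, compound preincubated 10 min, then NADPH regeneration system for 60 min at room temperature. Luciferin read by luminescence; normalized to 1.43 uM quinidine.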

[8] = molecular target: Cytochrome P450 2C19 (Homo sapiens) (UniProt P33261); assay: qHTS Assay for Inhibitors and Substrates of Cytochrome P450 2C19 (AID 899); further: nearly all actives have a fitted effect of over 60% in size; further: potency means the concentration at half of the fitted maximal effect
Procedure, shortened: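 Luminescent read-out of luciferin formed from Luciferin-H EGE (10uM, equal to KM). Enzyme 5nM in 50mM KPO4; compound added, 10 min at 37C, then NADPH regenerating system for 60 min at 37C. Full inhibition defined by 57uM ketoconazole.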

[9] = molecular target: Cytochrome P450 3A4 (Homo sapiens) (UniProt P08684); assay: qHTS Assay for Activators of Cytochrome P450 3A4 (AID 885); further: nearly all actives have a fitted effect of over 65% in size
Procedure, shortened: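 Human CYP3A4 (20 nM) with Luciferin-PPXE at 25 uM (its KM) in 200 mM KPO4; 10 min compound preincubation, then NADPH regeneration and 60 min reaction at RT. Luciferin read by luminescence; normalized to 57 uM ketoconazole full inhibition.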

[10] = Cell Viability - BJ (AID 421; calls by dose curve;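 further: potency means the concentration at half of the fitted maximal effect; cells exposed to compound for 40 hours at 37 °C before readout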); conditions: BJ fibroblast viability, qHTS
Procedure, shortened: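 Normal human BJ foreskin fibroblasts, 1500/well in complete medium, treated 40 hr at 37 °C. Cellular ATP by CellTiter-Glo luminescence; normalized to DMSO and 100 uM tamoxifen, AC50 from Hill fit.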

[11] = Cell Viability - Jurkat (AID 426;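 active means dose-dependent loss of cell ATP signal giving a full or clear fitted curve, ranked by lower potency value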; further: potency means the concentration at half of the fitted maximal effect); conditions: qHTS
Procedure, shortened: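 Jurkat (clone E6-1, human T-cell leukemia) cells, 5000/well in complete medium, were exposed to compound for 40 hr at 37 °C. Viability was read as intracellular ATP by CellTiter-Glo luminescence; AC50 came from Hill fits of concentration-response data.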

[12] = Cell Viability - Hek293 (AID 427;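 active means compounds whose dose-response curve shows a full or clear partial loss of cell viability, called from curve shape rather than a numeric limit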;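 further: potency means the concentration at half of the fitted maximal effect; cells exposed to compound for 40 hours at 37 °C before reading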); conditions: qHTS
Procedure, shortened: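 HEK293 cells in complete medium were exposed to compound for 40 hr at 37 °C, then cellular ATP was read by CellTiter-Glo luminescence. Data were normalized to DMSO (basal) and 100 uM tamoxifen (100% inhibition), and AC50 came from Hill fits.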

[13] = Cell Viability - MRC5 (AID 434; calls by dose curve;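 further: potency means the concentration at half of the fitted maximal effect; potency reflects cytotoxicity seen as loss of intracellular ATP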); conditions: MRC5 lung fibroblast viability, qHTS
Procedure, shortened: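 MRC5 normal human lung fibroblasts, 1500 cells/well, exposed to compound for 40 hr at 37 C. Cellular ATP was read by CellTiter-Glo luminescence; data normalized to DMSO and 100 uM tamoxifen, with AC50 from Hill fits.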

[14] = Cell Viability - SK-N-SH (AID 435; calls by dose curve;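 further: potency means the concentration at half of the fitted maximal effect; compound exposure lasted 40 h at 37 °C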); conditions: SK-N-SH neuroblastoma cell viability qHTS
Procedure, shortened: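 SK-N-SH human neuroblastoma cells (1500/well) were exposed to compounds in complete medium for 40 h at 37 °C, and intracellular ATP was then measured by CellTiter-Glo luminescence. AC50 was taken from Hill fits, normalized to DMSO and 100 uM tamoxifen.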

[15] = Cellular Toxicity (caspase-3) Renal Proximal Tubule (AID 667); conditions: renal proximal tubule cells; at 91.7 µM (top of the series) unless noted;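 further: cells exposed to compound for 16 hours at 37 °C before detection; 0% = DMSO basal and 100% = 10 µM staurosporine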
Procedure, shortened: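 Primary rat proximal tubule cells, 1000/well, 5 h plating at 37 °C, then compound 16 h at 37 °C. Caspase-Glo 3/7 reagent, 1 h RT, luminescence. Normalized to DMSO (basal) and 10 uM staurosporine (100%); Hill-fit AC50.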

[16] = MultiTox-Fluor Cytotoxicity Assay - LYMP1-002 - Live Cells (AID 955); further: on the % scale 0 is the no-effect control and ±100 the full control effect
Procedure, shortened: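 Human lymphoblastoid LYMP1-002 cells, 2500/well in complete medium, rested 5 hr at 37 C, then exposed to compounds for 16 hr at 37 C. Live-cell protease cleavage of GF-AFC read by fluorescence (Ex/Em 405/510) after 60 min at room temperature; AC50 from Hill fits.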

[17] = MultiTox-Fluor Cytotoxicity Assay - LYMP1-003 - Live Cells (AID 962);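 further: 0% = DMSO only and full loss = 92 µM tetraoctylammonium bromide; cytotoxic hits lower the live-cell protease signal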
Procedure, shortened: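 LYMP1-003 human lymphoblastoid cells (2500/well) in complete medium were preincubated 5 hr at 37 C, then exposed to compounds for 16 hr at 37 C. Live-cell protease cleavage of GF-AFC read by fluorescence (Ex/Em 405/510); AC50 from Hill fits.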

[18] = Cell Viability - LYMP2-008 (AID 980); further: nearly all actives have a fitted effect of over 60% in size; further: potency means the concentration at half of the fitted maximal effect
Procedure, shortened: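 Human lymphoblastoid cells (2500/well) were plated, held 5 hr at 37 C, then exposed to compounds for 24 hr at 37 C in complete medium. Intracellular ATP was read by CellTiter-Glo luminescence; AC50 from Hill-fitted concentration-response.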

[19] = qHTS assay for environmental chemicals that activate the Aryl hydrocarbon Receptor (AhR) signaling pathway (AID 651777); conditions: 1A2-DRE human hepatoma cells, luciferase, 24 h; activation: stronger effect = higher value; further: % of control where 0% means no effect; nearly all actives have a fitted effect of over 15% in size
Procedure, shortened: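 Human hepatoma 1A2-DRE cells, stably carrying a dioxin response element and CYP1A2 promoter driving luciferase, were exposed to compounds for 24 hr at 37 C and 5% CO2. Luciferase signal was then read after 30 min One-Glo at room temperature.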

[20] = qHTS assay for small molecule agonists of the antioxidant response element (ARE) signaling pathway measured by Nrf2-dependant transcriptional activity - cell viability counter screen (AID 720653; active means well fitted curve in the direction sought with a large enough effect in the repeat runs; an effect the other way counts as inactive or inconclusive; further: on the % scale 0 is the no-effect control and ±100 the full control effect); conditions: ARE-bla HepG2 viability, CellTiter-Glo ATP luminescence, 16 h; max response: stronger effect = lower value
Procedure, shortened: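 ARE-bla HepG2 cells treated with compounds for 16 h at 37C; this counter screen measures viability as intracellular ATP by CellTiter-Glo luminescence after 30 min at room temperature.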

Chain of Cytochrome P450 1A2 (Homo sapiens) (P05177 whole entry, looked up): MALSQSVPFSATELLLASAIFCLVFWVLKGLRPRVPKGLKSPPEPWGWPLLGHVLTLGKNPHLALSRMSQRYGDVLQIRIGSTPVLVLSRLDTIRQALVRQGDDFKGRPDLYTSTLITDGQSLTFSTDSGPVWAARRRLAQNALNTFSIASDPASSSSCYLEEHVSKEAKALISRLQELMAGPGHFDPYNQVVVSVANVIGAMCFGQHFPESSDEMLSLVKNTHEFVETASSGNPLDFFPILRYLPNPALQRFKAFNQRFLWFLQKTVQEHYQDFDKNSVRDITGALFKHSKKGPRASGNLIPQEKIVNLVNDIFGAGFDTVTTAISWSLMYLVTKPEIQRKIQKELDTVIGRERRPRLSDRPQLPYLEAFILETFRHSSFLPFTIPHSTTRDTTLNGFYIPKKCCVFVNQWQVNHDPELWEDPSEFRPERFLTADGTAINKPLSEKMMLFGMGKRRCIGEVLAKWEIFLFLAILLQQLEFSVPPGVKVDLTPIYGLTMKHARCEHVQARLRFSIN
Chain of Cytochrome P450 2C9 (Homo sapiens) (P11712 whole entry, looked up): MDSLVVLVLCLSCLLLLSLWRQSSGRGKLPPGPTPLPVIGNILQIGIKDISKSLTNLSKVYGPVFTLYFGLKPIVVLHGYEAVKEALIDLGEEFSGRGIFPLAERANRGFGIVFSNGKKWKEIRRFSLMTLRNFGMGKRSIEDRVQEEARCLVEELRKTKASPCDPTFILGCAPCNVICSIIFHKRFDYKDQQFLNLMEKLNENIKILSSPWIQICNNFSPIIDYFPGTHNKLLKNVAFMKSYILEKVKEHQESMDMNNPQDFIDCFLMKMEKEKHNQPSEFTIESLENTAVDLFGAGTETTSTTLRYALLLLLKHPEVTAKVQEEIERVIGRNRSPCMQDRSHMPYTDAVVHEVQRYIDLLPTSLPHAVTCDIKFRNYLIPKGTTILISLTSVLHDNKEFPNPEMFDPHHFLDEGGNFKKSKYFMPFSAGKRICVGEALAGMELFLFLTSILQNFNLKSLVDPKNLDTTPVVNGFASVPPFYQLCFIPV
Chain of Cytochrome P450 3A4 (Homo sapiens) (P08684 whole entry, looked up): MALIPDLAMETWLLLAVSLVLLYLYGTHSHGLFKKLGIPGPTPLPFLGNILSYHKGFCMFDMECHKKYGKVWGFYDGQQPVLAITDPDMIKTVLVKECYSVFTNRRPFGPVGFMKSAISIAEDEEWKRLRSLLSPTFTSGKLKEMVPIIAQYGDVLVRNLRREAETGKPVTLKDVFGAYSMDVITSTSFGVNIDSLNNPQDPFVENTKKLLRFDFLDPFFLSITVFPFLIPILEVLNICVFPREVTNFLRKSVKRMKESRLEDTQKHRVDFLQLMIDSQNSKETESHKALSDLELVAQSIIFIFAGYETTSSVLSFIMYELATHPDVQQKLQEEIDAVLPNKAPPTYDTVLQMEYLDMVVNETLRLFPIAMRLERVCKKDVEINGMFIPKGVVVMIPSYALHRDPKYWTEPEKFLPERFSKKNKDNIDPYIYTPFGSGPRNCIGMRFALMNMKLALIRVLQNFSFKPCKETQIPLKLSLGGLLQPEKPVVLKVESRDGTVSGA
Chain of 3',5'-cyclic-AMP phosphodiesterase 4B (Homo sapiens) (Q07343 whole entry, looked up): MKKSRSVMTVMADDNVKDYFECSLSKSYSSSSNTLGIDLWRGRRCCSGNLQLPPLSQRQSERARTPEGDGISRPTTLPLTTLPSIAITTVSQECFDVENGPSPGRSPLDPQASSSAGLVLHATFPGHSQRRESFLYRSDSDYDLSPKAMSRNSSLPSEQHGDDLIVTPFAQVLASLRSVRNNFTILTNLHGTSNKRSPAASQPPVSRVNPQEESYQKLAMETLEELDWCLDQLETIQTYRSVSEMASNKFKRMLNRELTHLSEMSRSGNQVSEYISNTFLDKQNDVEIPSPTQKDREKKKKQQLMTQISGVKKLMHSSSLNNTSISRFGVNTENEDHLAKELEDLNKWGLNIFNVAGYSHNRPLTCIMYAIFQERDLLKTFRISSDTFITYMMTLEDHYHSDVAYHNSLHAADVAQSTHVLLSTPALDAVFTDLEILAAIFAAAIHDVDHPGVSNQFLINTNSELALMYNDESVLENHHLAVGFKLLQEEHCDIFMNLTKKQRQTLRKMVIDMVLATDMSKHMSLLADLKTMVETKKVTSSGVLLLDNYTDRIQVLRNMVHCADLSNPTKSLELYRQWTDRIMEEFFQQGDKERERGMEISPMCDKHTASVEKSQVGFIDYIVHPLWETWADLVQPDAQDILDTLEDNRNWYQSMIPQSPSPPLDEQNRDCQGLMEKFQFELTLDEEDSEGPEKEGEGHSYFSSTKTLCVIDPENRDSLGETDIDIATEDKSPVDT
Chain of Cytochrome P450 2C19 (Homo sapiens) (P33261 whole entry, looked up): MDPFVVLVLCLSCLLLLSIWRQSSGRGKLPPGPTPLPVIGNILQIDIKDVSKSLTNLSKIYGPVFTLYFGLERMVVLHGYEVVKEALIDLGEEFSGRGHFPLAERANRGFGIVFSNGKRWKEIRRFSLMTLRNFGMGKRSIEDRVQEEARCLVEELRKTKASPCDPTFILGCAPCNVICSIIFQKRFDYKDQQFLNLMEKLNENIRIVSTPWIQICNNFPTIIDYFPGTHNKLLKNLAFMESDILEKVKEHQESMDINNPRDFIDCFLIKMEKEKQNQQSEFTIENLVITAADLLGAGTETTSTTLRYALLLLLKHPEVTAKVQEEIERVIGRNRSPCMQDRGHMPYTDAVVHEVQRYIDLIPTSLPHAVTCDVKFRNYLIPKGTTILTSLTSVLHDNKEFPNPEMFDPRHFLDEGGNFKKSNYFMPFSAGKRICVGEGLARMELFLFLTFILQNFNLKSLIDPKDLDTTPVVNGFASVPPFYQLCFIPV
Chain of Cytochrome P450 2D6 (Homo sapiens) (P10635 whole entry, looked up): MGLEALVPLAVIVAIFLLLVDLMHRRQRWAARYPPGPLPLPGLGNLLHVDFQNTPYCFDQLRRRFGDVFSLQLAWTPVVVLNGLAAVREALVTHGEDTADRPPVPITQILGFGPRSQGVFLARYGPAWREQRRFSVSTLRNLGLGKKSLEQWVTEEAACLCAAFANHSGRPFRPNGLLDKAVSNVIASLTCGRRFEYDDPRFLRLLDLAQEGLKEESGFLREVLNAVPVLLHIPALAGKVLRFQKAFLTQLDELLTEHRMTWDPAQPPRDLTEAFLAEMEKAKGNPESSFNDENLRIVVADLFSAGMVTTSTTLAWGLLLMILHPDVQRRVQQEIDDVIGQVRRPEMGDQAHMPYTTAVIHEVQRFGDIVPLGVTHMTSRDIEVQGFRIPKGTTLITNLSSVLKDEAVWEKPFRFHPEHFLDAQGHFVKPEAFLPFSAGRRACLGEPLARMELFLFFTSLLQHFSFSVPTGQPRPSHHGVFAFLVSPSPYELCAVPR
Chain of Glucocorticoid receptor (Homo sapiens) (P04150 whole entry, looked up, the tested form may be a part): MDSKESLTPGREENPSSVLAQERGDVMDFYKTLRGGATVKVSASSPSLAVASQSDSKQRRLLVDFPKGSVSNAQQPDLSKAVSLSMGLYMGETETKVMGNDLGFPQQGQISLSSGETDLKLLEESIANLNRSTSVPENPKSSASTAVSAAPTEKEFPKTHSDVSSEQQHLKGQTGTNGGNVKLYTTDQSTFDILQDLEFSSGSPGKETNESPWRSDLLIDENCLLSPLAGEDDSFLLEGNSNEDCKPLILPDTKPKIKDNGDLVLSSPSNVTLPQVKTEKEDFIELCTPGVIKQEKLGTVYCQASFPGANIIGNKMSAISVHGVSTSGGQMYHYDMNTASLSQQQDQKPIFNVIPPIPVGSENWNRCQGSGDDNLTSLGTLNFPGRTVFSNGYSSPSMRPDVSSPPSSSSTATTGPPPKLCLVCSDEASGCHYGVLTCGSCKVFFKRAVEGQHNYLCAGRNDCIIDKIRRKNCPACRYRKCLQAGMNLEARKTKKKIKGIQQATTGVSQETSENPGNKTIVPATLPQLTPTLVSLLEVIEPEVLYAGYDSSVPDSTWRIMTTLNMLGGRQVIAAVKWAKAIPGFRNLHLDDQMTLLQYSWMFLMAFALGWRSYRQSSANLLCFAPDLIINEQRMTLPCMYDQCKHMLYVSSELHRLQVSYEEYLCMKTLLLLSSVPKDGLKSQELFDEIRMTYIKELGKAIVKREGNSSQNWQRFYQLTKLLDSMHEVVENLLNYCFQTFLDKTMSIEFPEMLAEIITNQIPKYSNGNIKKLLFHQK

O=CN1C[C@H]2C[C@@H](C1)c1cccc(=O)n1C2
inactive: Potency [1] | Potency [2] > 46 µM | Potency [3] > 46 µM | outcome [4] | outcome [5] | Potency [6] | Potency [7] | Potency [8]

C[C@]12Cc3cn4c(nc3C=C1CC[C@H]1[C@@H]2CC[C@@]2(C)[C@H]1CC[C@@]2(O)C#N)nc1ccccc14
active: Potency [1] 15.8 µM
inactive: Potency [2] > 46 µM | Potency [3] > 46 µM | outcome [4] | outcome [5]

CCCN1CCC[C@H](c2cccc(C#N)c2)C1
inactive: Potency [2] > 46 µM | Potency [3] > 46 µM | outcome [4] | outcome [5]

COc1ccc(OC)c([C@@H](O)[C@H](C)NC(C)(C)C)c1
inactive: Potency [2] > 20.6 µM

CN1CCc2cc3c(cc2[C@@H]1[C@H]1OC(=O)c2c1ccc1c2OCO1)OCO3
inactive: Potency [2] > 46 µM | Potency [3] > 46 µM | outcome [4] | outcome [5]
active: Potency [1] 15.8 µM and 12.6 µM | Potency [6] 3.98 µM | Potency [7] 15.8 µM | Potency [8] 100 nM and 15.8 nM

CCN(CC)c1ncnc2c1ncn2[C@@H]1O[C@@H](COP(=O)(O)OP(=O)(O)C(Br)(Br)P(=O)(O)O)[C@H](O)[C@H]1O
active: Potency [1] 39.8 µM | Potency [7] 0.631 µM
inactive: Potency [2] > 46 µM | Potency [3] > 46 µM | outcome [4] | outcome [5]

CC[C@H]1CN2CC[C@@H]1C[C@@H]2[C@H](O)c1ccnc2ccccc12
inactive: Potency [1] | Potency [2] > 46 µM | Potency [3] > 46 µM | outcome [4] | outcome [5] | Potency [6] | Potency [8]
active: Potency [7] 3.16 µM

O=C1CC[C@]2(O)[C@H]3Cc4ccc(O)c5c4[C@@]2(CCN3CC2CC2)[C@@H]1O5
inactive: outcome [4] | outcome [5]

C[C@H]1C(=O)O[C@H]2CCN3CC=C(COC(=O)[C@](C)(O)[C@@]1(C)O)[C@H]23
inactive: Potency [1] | Potency [2] > 46 µM | Potency [3] > 46 µM | outcome [4] | Potency [6] | Potency [7] | Potency [8]

NC(=O)c1ccc(OC[C@H](O)CN2CC=C(c3ccc(F)cc3)CC2)cc1
inactive: Potency [2] > 46 µM | Potency [3] > 46 µM | outcome [5]

C[C@]1(C(=O)O)[C@@H]2CC[C@@H](O2)[C@@]1(C)C(=O)O
inactive: Potency [2] > 46 µM | Potency [3] > 46 µM | outcome [4] | outcome [5] | Potency [8]

CN1CC=C2C(C#N)=C(N)C(C#N)(C#N)C(c3ccncc3)C2C1 (stereo unspecified)
inactive: Potency [2] > 20.6 µM

CN1CCc2nc3sc(C#N)c(N)c3c(-c3cccs3)c2C1
inactive: Potency [2] > 20.6 µM

CO[C@@H](C)[C@](O)(C(=O)OC1=CCN2CC[C@H](O)[C@H]12)C(C)C
inactive: Potency [1] | Potency [2] > 46 µM | Potency [3] > 46 µM | outcome [4] | outcome [5] | Potency [6] | Potency [7] | Potency [8]

CC[C@H]1[C@@H]2C[C@@H]3[C@@H]4N(C)c5ccccc5[C@@]45C[C@@H]([C@H]2[C@@H]5O)N3[C@@H]1O
inactive: Potency [1] | Potency [2] > 46 µM | Potency [3] > 46 µM | outcome [4] | Potency [6] | Potency [8]
active: Potency [7] 3.16 µM

C=CCN1C[C@@H](C)N([C@H](c2ccc(C(=O)N(CC)CC)cc2)c2cccc(OC)c2)C[C@H]1C
inactive: Potency [2] > 46 µM | Potency [3] > 46 µM | outcome [4] | outcome [5] | Potency [9]

CCCCCC[C@H]1C(=O)O[C@H](C)[C@H](NC(=O)c2cccc(NC=O)c2O)C(=O)O[C@@H](C)[C@H]1OC(=O)CC(C)C
inactive: Potency [1] | Potency [2] > 20.6 µM | Potency [3] > 20.6 µM | outcome [4] | outcome [5] | Potency [9]

C/C=C1\C[C@H](C)[C@](O)(CO)C(=O)OCC2=CCN3CC[C@@H](OC1=O)[C@@H]23
inactive: Potency [1] | Potency [2] > 46 µM | Potency [3] > 46 µM | outcome [4] | Potency [6] | Potency [7] | Potency [8]

COCC(C)OC(=O)c1c(N)n(Cc2ccco2)c2nc3ccccc3nc12 (stereo unspecified)
inactive: Potency [2] > 20.6 µM

N#CC(Cl)Cl
active: Potency [11] 6.52 µM | Potency [18] 12.6 µM
inactive: Potency [10] > 92 µM | Potency [12] > 92 µM | Potency [13] > 92 µM | Potency [14] > 92 µM | outcome [4] | caspase-3 activation [15] -4.27% [at 91.7 µM, primary cells freshly taken from rat, solvent-only wells 0%, staurosporine 100%] | Potency [9] | Potency [16] | Potency [17] | activation [19] 1.8% | max response [20] -22.9%

O=C(O)[C@@H]1C[C@H]1[C@@H](NP(=O)(c1ccccc1)c1ccccc1)c1ccccc1
inactive: Potency [1] | outcome [4] | outcome [5]

CC(C)[C@@]1(NC(=O)[C@@H]2C=C3c4cccc5[nH]cc(c45)C[C@H]3N(C)C2)O[C@@]2(O)[C@@H]3CCCN3C(=O)[C@H](Cc3ccccc3)N2C1=O
inactive: Potency [2] > 20.6 µM

COP(=O)(OC)O/C(=C\Cl)c1cc(Cl)c(Cl)cc1Cl
active: Potency [11] 32.2 µM | Potency [14] 33.5 µM
inactive: Potency [10] > 92 µM | Potency [13] > 92 µM | outcome [4] | caspase-3 activation [15] 2.58% [at 91.7 µM, primary cells freshly taken from rat, solvent-only wells 0%, staurosporine 100%] | Potency [16] | Potency [17] | Potency [18] | activation [19] 0.406% | max response [20] -14.8%

Reference: PubChem BioAssay (NCATS)
